Luciferase inh: Photinus pyralis luciferase inhibition. purified P. pyralis luciferase, luminescence, biochemical. AID 1347043. P08659. Potency, µM (highest dose often 115 µM), hits mostly inhibitors. actives 2.5% (n = 76,000); further: nearly all actives have a fitted effect of over 65% in size
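Luminescence read by CCD imaging after purified firefly luciferase (10nM final) was added to substrate buffer holding 10uM D-luciferin and 10uM ATP, pH 7.5, pre-dosed with compound.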
SNCA viab count: counter-screen for SNCA expression inhibitors: cell viability; HEK-293-SNCA-luc viability, GF-AFC fluorescence, 24 h; Potency, µM (series often up to 57.1 µM), hits mostly cytotoxic; actives 0.12% (n = 150,000); AID 1671193; further: nearly all actives have a fitted effect of over 30% in size
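HEK-293-SNCA-luc cells (1500/well) plated 24 h, then exposed 24 h to a dilution series; GF-AFC added 30 min at 37C, fluorescence 405/540 nm; normalised to medium-only and DMSO wells, Hill fit.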
HEK293 tox: HEK 293 cell cytotoxicity; Potency, µM (highest dose often 115 µM), actives largely listed as inhibitors; AID 1345083; actives 6.6% (n = 94,000); HEK 293 viability, ATP luminescence (CellTiter-Glo), 48-72 h; further: nearly all actives have a fitted effect of over 60% in size
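CellTiter-Glo luminescence (cellular ATP) was read after 48 or 72 hr of compound exposure at 37 degree Celsius. Cells were HEK 293 plated at 250 cells/well.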
NIH3T3 tox: NIH 3T3 cell cytotoxicity | NIH 3T3 viability, CellTiter-Glo ATP luminescence, 48-72 h | AID 1345082 | actives 4.3% (n = 94,000) | Potency, µM (highest dose often 96.7 µM), usual class: inhibitors; further: nearly all actives have a fitted effect of over 55% in size
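ATP-dependent luminescence (CellTiter-Glo) served as the viability signal for NIH 3T3 cells treated with compound for 48 or 72 hr at 37 °C.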
hNpr1 antagonist: blocks ANP-stimulated signaling of human Npr1 receptor. actives 1.6% (n = 76,000). P16066. Potency, µM (highest dose often 46.3 µM), usual class: inhibitors. HEK293 hNpr1 GloSensor cGMP, ANP-stimulated luminescence. AID 1347048; calls by dose curve; further: nearly all actives have a fitted effect of over 60% in size
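HEK293 cells stably expressing human Npr1 and cGMP GloSensor pGS-40F, loaded 2 h with 2% GloSensor reagent, given compound 30 min at room temperature. Luminescence read before and 20 min after 0.1 nM hNppA.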
SNCA expr inh: reduces expression of the alpha-synuclein gene. AID 1671194. actives 0.17% (n = 140,000). HEK-293 SNCA-luciferase knock-in, luminescence, 24 h. Potency, µM (series often up to 57.2 µM), hits mostly inhibitors; further: nearly all actives have a fitted effect of over 45% in size
Numbers stand for hits; [ ] = remark or other dose. Compounds with a hit are over-represented: about 7.2% of the library has one in this group of screens. Unless noted, the call rests on the fitted dose curve; in most records, active means well fitted curve in the direction sought with a large enough effect; inconclusive means small, poorly fitted or top-dose-only effect, or another doubt; inactive means no such curve, though single readings can be large; an effect the other way counts as inactive or inconclusive.

Cc1c(-c2ccc(F)cc2)[nH]c2ccc(CNC(=O)CCN3CCCO3)cc12 was read as Luciferase inh 25µM, SNCA viab count inactive, HEK293 tox 32µM, NIH3T3 tox inconclusive, hNpr1 antagonist inconclusive and SNCA expr inh inactive.
O=C(NCCc1ccc(F)cc1)C1CCCN(c2nccc(Nc3ccccc3F)n2)C1 (stereo unspecified) was read as SNCA viab count inactive[12.5 µM], HEK293 tox inconclusive, NIH3T3 tox 28.2µM and SNCA expr inh inactive.
`OC1CC(c2cc(N3CCC(c4nc5ccccc5[nH]4)CC3)ncn2)C1` (stereo unspecified) gave Luciferase inh inactive, SNCA viab count inactive, HEK293 tox inactive, NIH3T3 tox inconclusive, hNpr1 antagonist inactive and SNCA expr inh inactive.
`COc1ccccc1CNC(=O)C1CCCN1Cc1ccc(-c2cc(C)cc(C)c2)cc1` (stereo unspecified) gave SNCA viab count inactive, HEK293 tox 39.8µM, NIH3T3 tox 39.8µM and SNCA expr inh inactive.
For O=C(NCCn1ccn2nc(-c3ccc(F)cc3)cc2c1=O)c1ccoc1 the results were Luciferase inh inconclusive, SNCA viab count inactive, HEK293 tox 50µM, NIH3T3 tox inconclusive, hNpr1 antagonist inactive and SNCA expr inh inactive.
`COc1ccc(-c2cc(N3CCC(NC(=O)c4ccc5c(c4)OCO5)C3)n[nH]2)cc1` (stereo unspecified) gave Luciferase inh inactive, SNCA viab count inactive, HEK293 tox 79µM, NIH3T3 tox inconclusive, hNpr1 antagonist inactive and SNCA expr inh inactive.
Screening CC(C)CN(CC1CN(C(=O)c2ccc(Cl)c(Cl)c2)CCO1)C(=O)c1ccc(F)cc1 (stereo unspecified) returned Luciferase inh inactive, SNCA viab count inactive, HEK293 tox inconclusive, NIH3T3 tox inconclusive, hNpr1 antagonist inactive and SNCA expr inh inactive.
`Cc1ccc(NC(=O)N2CCC(N3CC4CC(C3)[C@H]3CCCC(=O)N3C4)CC2)cc1F` (stereo partly specified) gave Luciferase inh inactive, SNCA viab count inactive, HEK293 tox inactive, NIH3T3 tox inactive, hNpr1 antagonist inactive and SNCA expr inh inactive.
`CC1=C[C@@H](CNS(=O)(=O)c2cccs2)[C@H](C(C)C)C[C@H]1CC(=O)NCCN1CCOCC1` gave Luciferase inh inactive, SNCA viab count inactive, HEK293 tox inactive, NIH3T3 tox 25.1µM, hNpr1 antagonist inactive and SNCA expr inh inactive.
Screening O=C(NCc1ccc(N2CCOCC2)cc1)c1cc[nH]c1C1CCCNC1 (stereo unspecified) returned Luciferase inh inactive, SNCA viab count inactive[12.5 µM], HEK293 tox inactive, NIH3T3 tox inactive, hNpr1 antagonist inactive and SNCA expr inh inactive.
Screening O=C(NC1CCN(Cc2cccc(-c3ccc(F)c(F)c3)c2)CC1)c1ccccc1F returned SNCA viab count inactive, HEK293 tox 79µM, NIH3T3 tox inconclusive and SNCA expr inh inactive.
CCOC(=O)CCCOc1cccn2c(=O)c(-c3cc(C)n(-c4cccc(C)c4)n3)c(C)nc12 was read as Luciferase inh inactive, SNCA viab count inactive, HEK293 tox inactive, NIH3T3 tox inactive, hNpr1 antagonist inactive and SNCA expr inh inactive.
CNC(=O)[C@H]1C[C@H](Oc2ccccc2)CN1C(=O)CCc1c[nH]c2ccccc12 was read as Luciferase inh inactive, SNCA viab count inactive, HEK293 tox inconclusive, NIH3T3 tox inactive, hNpr1 antagonist inactive and SNCA expr inh inconclusive.
For O=C(CCc1ccccc1)N1CC(Oc2ccc(-c3nc(-c4ccccc4)no3)cc2)C1 the results were Luciferase inh inconclusive, SNCA viab count inactive, HEK293 tox inconclusive, NIH3T3 tox inactive, hNpr1 antagonist inconclusive and SNCA expr inh inactive.
Screening O=C(NCCCc1ccccc1)C1CCN(C(=O)c2ncn3c2COC(c2ccccc2)C3)CC1 (stereo unspecified) returned Luciferase inh 16µM, SNCA viab count inactive, HEK293 tox inactive, NIH3T3 tox inactive, hNpr1 antagonist inactive and SNCA expr inh inactive.
Screening Cc1cc(F)ccc1OC1CN(C(=O)c2ccccc2)C1 returned Luciferase inh 18µM, SNCA viab count inactive, HEK293 tox inconclusive, NIH3T3 tox inconclusive, hNpr1 antagonist inactive and SNCA expr inh inactive.
`O=C(c1ccsc1)N1CCN(c2cc(-c3ccc(Cl)cc3)[nH]n2)CC1` gave Luciferase inh inactive, SNCA viab count inactive, HEK293 tox inconclusive, NIH3T3 tox 25µM, hNpr1 antagonist inactive and SNCA expr inh inactive.
`CCOC(=O)C[C@@H]1C[C@@H](C(C)C)[C@H](CNC(=O)c2ccncc2)C=C1C` gave Luciferase inh inactive, SNCA viab count inactive, HEK293 tox 89.1µM, NIH3T3 tox inconclusive, hNpr1 antagonist inconclusive and SNCA expr inh inactive.
`CC(C)C[C@@H]1N[C@H](C(=O)NCc2ccccn2)Cc2c[nH]c3cccc1c23` gave Luciferase inh inactive, SNCA viab count inactive, HEK293 tox 28µM, NIH3T3 tox inconclusive, hNpr1 antagonist inactive and SNCA expr inh inconclusive.
Screening O=C(Nc1ccc2nc(SCC(=O)N3CCCC3)sc2c1)c1ccccc1F returned SNCA viab count inconclusive and SNCA expr inh inactive.
For COCCn1c(=O)c(C(=O)N2CCN(C(=O)Nc3ccccc3)CC2)nc2cccnc21 the results were SNCA viab count inactive, HEK293 tox inactive, NIH3T3 tox inactive and SNCA expr inh inactive.
For COc1ccc(C(=O)Nc2cccc(-c3nc4cccnc4s3)c2C)c(OC)c1 the results were SNCA viab count inactive and SNCA expr inh inactive.
For COc1cccc(C(O)c2nc(C(=O)Nc3nc(C)cs3)c(C)o2)c1 (stereo unspecified) the results were Luciferase inh inconclusive, SNCA viab count inactive, HEK293 tox inconclusive, NIH3T3 tox inconclusive, hNpr1 antagonist 18µM and SNCA expr inh inactive.
COc1ccc(C(=O)N2CCOCC3(CN(Cc4cc(C)cc(F)c4)C3)C2)cc1OC was read as Luciferase inh inactive, SNCA viab count inconclusive, HEK293 tox 8.91µM, NIH3T3 tox inconclusive, hNpr1 antagonist inactive and SNCA expr inh inconclusive.

Screening results: PubChem BioAssay, National Center for Advancing Translational Sciences (NCATS)
